# Data as given in PubChem BioAssay (EPA / NIEHS).
# The source made the active and inactive calls. The calls were made as follows: active = hit-call score of the fitted dose curve at least 0.9, where 1 is the maximum; inactive = score below 0.9.
# Target: Aryl hydrocarbon receptor (Homo sapiens) (UniProt P35869)
# Assay: ATG_Ahr_CIS: Attagene CIS-FACTORIAL HepG2 Assay for human Aryl Hydrocarbon Receptor (Ahr) (AID 2282930)
# Settings: HepG2 AhR cis-factorial reporter transcription; actives raise or lower the signal
# Experimental: ATG_CIS is a cell-based, multiplexed-readout assay that uses HepG2, a human liver cell line, with measurements taken at 24 hours after chemical dosing in a 24-well plate.ATG_Ahr_CIS is one of 52 assay component(s) measured or calculated from the ATG_CIS assay. It is designed to make measurements of mRNA induction, a form of inducible reporter, as detected with fluorescence intensity signals by Reverse transcription polymerase chain reaction (RT-PCR) and Capillary electrophoresis technology.Data from the assay component ATG_Ahr_CIS was analyzed into 1 assay endpoint. This assay endpoint, ATG_Ahr_CIS, was analyzed with bidirectional fitting relative to DMSO as the negative control and baseline of activity. Using a type of inducible reporter, measures of mRNA for gain or loss-of-signal activity can be used to understand the reporter gene at the transcription factor-level as they relate to the gene AHR. Furthermore, this assay endpoint can be referred to as a primary readout, because this assay has produced multiple assay endpoints where this one serves a reporter gene function. To generalize the intended target to other relatable targets, this assay endpoint is annotated to the dna binding intended target family, where the subfamily is basic helix-loop-helix protein.
# Human liver HepG2 cells are transiently transfected with multiple reporter transcription units (MRTUs) in 6-well plates using FuGene 6 reagent (Roche; 3 ml FuGene/1 mg DNA). The MRTU constructs are regulated by a cis-regulating element (promoter). […] A major difference between the CIS and TRANS system is that in CIS activities of endogenous TFs are measured, whereas the TRANS assay evaluates changes in activities of exogenous, chimeric NR-Gal4 proteins. […] At the end of 24 hour incubation, total RNA was isolated using TriZol reagent (Invitrogen). The isolated RNA is then reverse-transcribed using oligo(dT) primer and Mo-MLV reverse transcriptase (Invitrogen) with DNAse I (Ambion) treatment for 30 min. The one-tenth of the produced cDNA was amplified by PCR using Taq DNA polymerase (Invitrogen) and two reporter sequence-specific primers. The PCR products were fluorescently labeled by primer extension with 6-arboxyfluorescein (6-FAM) 5'-labeled reporter sequence-specific primer (2 min at 95 C, 20 s at 68 C and 10 min at 72 C) and these products were digested with 5U of HpaI (New England Biolabs) for 2h at 37 C. […] The raw capillary electrophoresis data was processed using Attagraph software (Attagene).
# Sequence of Aryl hydrocarbon receptor (Homo sapiens) (P35869 whole entry, looked up): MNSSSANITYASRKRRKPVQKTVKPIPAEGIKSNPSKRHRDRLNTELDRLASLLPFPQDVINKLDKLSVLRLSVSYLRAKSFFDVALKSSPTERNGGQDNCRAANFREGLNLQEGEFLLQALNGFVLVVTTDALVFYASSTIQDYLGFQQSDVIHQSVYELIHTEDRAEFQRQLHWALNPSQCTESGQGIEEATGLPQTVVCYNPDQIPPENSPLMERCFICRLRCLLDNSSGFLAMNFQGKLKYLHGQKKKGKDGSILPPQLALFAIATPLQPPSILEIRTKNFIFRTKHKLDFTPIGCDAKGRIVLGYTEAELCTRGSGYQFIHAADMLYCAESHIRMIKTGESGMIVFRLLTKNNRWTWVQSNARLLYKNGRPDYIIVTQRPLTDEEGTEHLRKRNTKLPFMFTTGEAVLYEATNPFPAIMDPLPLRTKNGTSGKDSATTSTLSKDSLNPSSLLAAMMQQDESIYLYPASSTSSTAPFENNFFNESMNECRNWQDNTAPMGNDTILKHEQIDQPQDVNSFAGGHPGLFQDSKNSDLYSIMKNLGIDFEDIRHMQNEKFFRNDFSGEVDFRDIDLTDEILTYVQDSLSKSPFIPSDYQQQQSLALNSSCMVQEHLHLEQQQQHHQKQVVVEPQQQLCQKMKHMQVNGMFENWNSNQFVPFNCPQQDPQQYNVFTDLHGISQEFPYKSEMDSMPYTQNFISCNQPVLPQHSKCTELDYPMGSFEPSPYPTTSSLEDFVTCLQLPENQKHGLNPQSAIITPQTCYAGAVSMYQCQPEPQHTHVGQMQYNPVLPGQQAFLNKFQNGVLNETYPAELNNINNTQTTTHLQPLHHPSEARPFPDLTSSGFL
Structure (SMILES),outcome,AC50
CC(=O)c1c(C)c([N+](=O)[O-])c(C(C)(C)C)c([N+](=O)[O-])c1C,inactive,–
CCC(=O)O[C@@H]1C[C@H]2CC[C@]1(C)C2(C)C,inactive,–
CC(O)C1CCCCC1 (stereo not given),inactive,–
CCCOC(=O)c1c(Cl)c(Cl)c(Cl)c(Cl)c1C(=O)OCCC,inactive,–
CCCCC(CC)C(=O)OC(C)C (stereo not given),inactive,–
COc1ccc(OC)c(N=Nc2c(O)ccc3ccccc23)c1,–,0.51 µM (active)
COC(=O)Nc1ccc(Cl)c(Cl)c1,–,55.7 µM (active)
COC(C)(C)CC(C)=O,inactive,–
NCCNc1cccc2ccccc12,–,7.19 µM (active)
CCCC(O)C(O)CO (stereo not given),–,0.16 µM (active)
CC(C)(C)C1=CC(=O)C(C(C)(C)C)=CC1=O,inactive,–
C=Cc1ccc(C(C)(C)C)cc1,inactive,–
C/C=C(\C)C(=O)OCCc1ccccc1,inactive,–
O=C(O)CNc1ccccc1,–,15.1 µM (active)
CCN(CC)C(=O)N(CC)CC,inactive,–
CC(=O)c1ccccn1,inactive,–
C=C(C)[C@H]1CC=C(C)C(=O)C1,inactive,–
NCc1ccco1,inactive,–
CC1(C)C(=O)N(Cl)C(=O)N1Br,inactive,–
CC(C)=CCCC(C)CC(=O)O (stereo not given),inactive,–

Structure (SMILES),outcome,AC50
CC(=O)O[C@@H]1C[C@@H]2CC[C@@]1(C)C2(C)C,inactive,–
CCCC(=O)c1ccccc1,inactive,–
C=C(C)C(=O)OCCOCCOCCOC(=O)C(=C)C,inactive,–
Cc1ccc(S(=O)(=O)Oc2ccc(N=Nc3ccc(-c4ccc(N=Nc5c(O)ccc6cc(S(=O)(=O)O)cc(S(=O)(=O)O)c56)c(C)c4)cc3C)cc2)cc1,–,30.1 µM (active)
OCCCCC(O)CO (stereo not given),inactive,–
COC(=O)c1ccc(C)cc1C1=NC(C)(C(C)C)C(=O)N1 (stereo not given) (tested in a mixture with another compound),inactive,–
Cc1cc(=O)oc2cc(N(C)C)ccc12,inactive,–
O=C1OC(=O)c2c(Br)c(Br)c(Br)c(Br)c21,inactive,–
CCCCC1CCC(O)CC1 (stereo not given),inactive,–
CCCCCCCC(=O)OCC(O)CO (stereo not given),inactive,–
CC1C2CC(CC2C2CCCC(O)C2)C1(C)C (stereo not given),inactive,–
COC(CC(C)CCCC(C)(C)O)OC (stereo not given),inactive,–
NC1CCCCC1N (stereo not given),inactive,–
C=CC(C)C#N (stereo not given),inactive,–
CC1=C(Br)C(=O)C(Br)=C/C1=C(/c1ccccc1S(=O)(=O)O)c1cc(Br)c(O)c(Br)c1C,–,51.1 µM (active)
Cc1ccc(-c2ccccc2)cc1,inactive,–
Cc1ccc(N)c(S(=O)(=O)O)c1,inactive,–
COc1ccc(N)c([N+](=O)[O-])c1,inactive,–
Cc1c(OCC(F)(F)F)ccnc1CS(=O)c1nc2ccccc2[nH]1 (stereo not given),–,1.28 µM (active)
O=C(O)c1ccc(O)cc1,inactive,–
